Values joined by “and” are separate entries in the source; they are usually repeats but may differ in a detail not shown here. Equal entries are not always repeated. Out of some 6,400 compounds screened, about 610 (9.5%) were called active. Rule as the data show it: active = activity change below about -70%; inconclusive = no clear call, values can overlap the other calls; inactive = above that. The entries come from a sample that favours actives as a whole. Some structures have more than one record in an assay (separate samples or runs), and their calls can disagree.

Here are results for 50 compounds from PubChem BioAssay AID1259421 (Broad Institute, 2018).

The nature of the experiment: T. gondii ME49Luc in HeLa cells, luciferase assay, 72 h, no IFN-y (AID 1259421). The settings on record: stronger effect = lower value, concentration not given here.
As for `CO/N=C(\C(=O)N[C@@H]1C(=O)N2C(C(=O)O)=C(C[n+]3ccn4ncccc43)CS[C@H]12)c1nsc(N)n1`, the activity change, negative = inhibition is 12% (inactive).

On to `Nc1c[n+](N2CCOCC2)no1`, for which the activity change, negative = inhibition was 18.8% (inactive).

Take `Cc1cccc(C)c1NC(=O)c1cc(S(N)(=O)=O)c(Cl)cc1O`: the activity change, negative = inhibition is 15.4% (inactive).

For `Nc1ncnc2c1ncn2[C@H]1CC[C@@H](CO)O1`, the activity change, negative = inhibition is 1.09% (inactive).

For the compound `CC(C)c1ccc2c(c1)C(N1CCN(CCO)CC1)Cc1ccc(F)cc1S2` (stereo not given), the activity change, negative = inhibition is -37.4% (inactive).

In the case of `CC(C)(C)c1cc(/C=C(\C#N)C(N)=S)cc(C(C)(C)C)c1O`, the activity change, negative = inhibition was -82.2% (active) and -86% (active).

`CNC(=O)c1cccc2cc(Oc3ccnc4cc(OCC5(N)CC5)c(OC)cc34)ccc12`: the activity change, negative = inhibition is -25% (inactive).

As for `C[C@]12CCC(=O)C=C1CCC1C2[C@@H](O)C[C@@]2(C)C1CC[C@]2(O)C(=O)COC(=O)CCC(=O)O` (stereo not given in full), the activity change, negative = inhibition is -4.51% (inactive) and -4.05% (inactive).

As to `Clc1ccc(CO/N=C(\Cn2ccnc2)c2ccc(Cl)cc2Cl)c(Cl)c1`, the activity change, negative = inhibition was -81.5% (active) and 40% (inactive).

Turning to `CC(C)(C)Sc1c(CC(C)(C)C(=O)O)n(Cc2ccc(Cl)cc2)c2ccc(OCc3ccc4ccccc4n3)cc12`, the activity change, negative = inhibition is 12.6% (inactive).

On to `O=C(O)CCCN1C(=O)c2cccc3cccc(c23)C1=O`, for which the activity change, negative = inhibition is -5.26% (inactive).

`CC(=O)c1cnc2ccc(-c3cc(Cl)c(O)c(Cl)c3)nc2c1NC1CCC(CN(C)C)CC1` (stereo not given): the activity change, negative = inhibition is -87.5% (active).

Regarding `O=c1c2ccccc2nc2n1CCc1c-2[nH]c2ccccc12`, the activity change, negative = inhibition was 249% (inactive).

Regarding `CC1CCCC(C)N1` (stereo not given), the activity change, negative = inhibition was 19.7% (inactive).

For the compound `C#C[C@]1(O)CC[C@H]2[C@@H]3CCC4=CCCC[C@@H]4[C@H]3C(=C)C[C@@]21CC`, the activity change, negative = inhibition was 35.3% (inactive).

As for `CCN(CC)S(=O)(=O)c1ccc(C(=O)O)cc1`, the activity change, negative = inhibition is -0.641% (inactive) and 12.4% (inactive).

In the case of `O=c1c2c(c1=O)N(CCP(=O)(O)O)CCCN2`, the activity change, negative = inhibition was 4.23% (inactive).

On to `S=c1[nH]c2ccccc2s1`, for which the activity change, negative = inhibition was 14.8% (inactive) and 4.19% (inactive).

For the compound `O=C(O)CCCNC(=O)c1cccnc1`, the activity change, negative = inhibition is 23.7% (inactive).

For the compound `CCCS(=O)(=O)Nc1ccc(F)c(C(=O)c2c[nH]c3ncc(Cl)cc23)c1F`, the activity change, negative = inhibition was -26.4% (inactive).

In the case of `CCCCOc1ccc(C(=O)CCN2CCCCC2)cc1`, the activity change, negative = inhibition was 1.11% (inactive).

With `Cl/C(=C\n1cncn1)c1ccc(Cl)cc1Cl`, the activity change, negative = inhibition is -11.5% (inactive).

For the compound `COc1ccc(-c2cc(=O)c3c(O)c(OC)c(O)cc3o2)cc1OC`, the activity change, negative = inhibition was 48.9% (inactive).

Regarding `C#C[C@]1(O)CCC2C3CCC4=Cc5oncc5C[C@]4(C)C3CC[C@@]21C` (stereo not given in full), the activity change, negative = inhibition is -82.2% (active) and -83.7% (active).

With `NC(=O)CCC1NC(=O)C(Cc2ccccc2)NC(=O)C(Cc2ccc(O)cc2)NC(=O)CCSSCC(C(=O)N2CCCC2C(=O)NC(CCCN=C(N)N)C(=O)NCC(N)=O)NC(=O)C(CC(N)=O)NC1=O` (stereo not given), the activity change, negative = inhibition was 7.89% (inactive).

With `CCc1cc(C(C)=O)c(O)cc1OCCCCCC(C)(C)c1nn[nH]n1`, the activity change, negative = inhibition was 50.8% (inactive) and 31.2% (inactive).

Turning to `NC(N)=NC(=O)c1cnccn1`, the activity change, negative = inhibition is 11.4% (inactive).

Turning to `CN[C@H](CNC(=O)N1CCC[C@@H]([C@@H](OCCNC(=O)OC)c2cccc(Cl)c2)C1)C[C@H]1CCCOC1`, the activity change, negative = inhibition was 7.28% (inactive).

For the compound `O=c1c(O)c(-c2ccccc2)oc2cc(O)ccc12`, the activity change, negative = inhibition was 31.5% (inactive).

For the compound `C=C1C(=C/C=C2\CCC[C@]3(C)[C@@H]([C@H](C)/C=C/[C@@H](O)C4CC4)CC[C@@H]23)C[C@@H](O)C[C@@H]1O`, the activity change, negative = inhibition was 12.8% (inactive).

In the case of `O=C(Cc1ccccc1)NO`, the activity change, negative = inhibition was -1.4% (inactive).

With `C=CC(=O)N1CCC[C@@H](n2nc(-c3ccc(Oc4ccccc4)cc3)c3c(N)ncnc32)C1`, the activity change, negative = inhibition is -76.1% (active).

In the case of `CCCCCCCCCCCCCCOS(=O)(=O)O`, the activity change, negative = inhibition is 8.96% (inactive).

Take `C=C1[C@H]2CC[C@@]3(C)[C@H](c4ccoc4)OC(=O)C[C@]13O[C@H]1C[C@H](O)C(C)(C)[C@H](CC(=O)OC)[C@]12C`: the activity change, negative = inhibition is -4.68% (inactive).

As for `Cc1cc(Nc2ccc(NC(=O)c3ccc(Nc4ccnc5ccccc45)cc3)cc2)nc(N)n1`, the activity change, negative = inhibition was -89.9% (active).

Turning to `CC(C)C[C@H](NC(=O)CNC(=O)c1cc(Cl)ccc1Cl)B1OC(=O)CC(CC(=O)O)(C(=O)O)O1` (stereo not given in full), the activity change, negative = inhibition is -87.8% (active).

As for `CN1CCN(CCCCN2C(=O)CN(/N=C/c3ccc(-c4ccc(Cl)cc4)o3)C2=O)CC1`, the activity change, negative = inhibition is 16.2% (inactive).

With `C=CC(=O)Nc1cc2c(Nc3ccc(F)c(Cl)c3)ncnc2cc1OCCCN1CCOCC1`, the activity change, negative = inhibition was -41.3% (inactive).

For `O=C(NC1CCCCC1)NC1CCCCC1`, the activity change, negative = inhibition is 10.9% (inactive).

Consider `N[C@@H]1CCCC[C@H]1N.O=C(O)C(=O)O.[Pt]`, for which the activity change, negative = inhibition is 10.5% (inactive).

Take `c1ccc2[nH]c(-c3nc4ccccc4[nH]3)nc2c1`: the activity change, negative = inhibition was 156% (inactive).

Regarding `COc1ccc(C(=O)N2CCCc3cc(C4=NNC(=O)SC4C)ccc32)cc1OC` (stereo not given), the activity change, negative = inhibition was -41.6% (inactive).

`C/C(=C/c1ccc(C(=O)O)cc1)c1ccc2c(c1)C(C)(C)CCC2(C)C`: the activity change, negative = inhibition was -3.41% (inactive).

For `CN(C)CCOc1ccc(-c2nc(-c3ccc4c(c3)CC/C4=N\O)c(-c3ccncc3)[nH]2)cc1`, the activity change, negative = inhibition is -76.7% (active).

As for `CN1C(C(=O)Nc2ccccn2)C(=O)c2ccccc2S1(=O)=O` (stereo not given), the activity change, negative = inhibition is 35.3% (inactive) and 14.6% (inactive).

Take `CN1CCCC(CN2c3ccccc3Sc3ccccc32)C1` (stereo not given): the activity change, negative = inhibition was 11.8% (inactive) and 21.2% (inactive).

On to `NS(=O)(=O)c1cc2c(cc1Cl)NC(C1CC3C=CC1C3)NS2(=O)=O` (stereo not given), for which the activity change, negative = inhibition was -95.9% (active).

As for `OCC1OC(n2cnc3c(NC4CCCC4)nc(Cl)nc32)C(O)C1O` (stereo not given), the activity change, negative = inhibition is -5.92% (inactive).

In the case of `Cc1cc(Nc2cc(N3CCN(C)CC3)nc(Sc3ccc(NC(=O)C4CC4)cc3)n2)n[nH]1`, the activity change, negative = inhibition is -15.4% (inactive) and -14.2% (inactive) and -8.95% (inactive).

Consider `COc1ccc2oc(-c3ccccc3OC)cc(=O)c2c1`, for which the activity change, negative = inhibition is 44.1% (inactive).
